Source: PubChem
LYPLA1 inh: blocks human lysophospholipase 1, a PME1 counter-screen; O75608; inhibition, % at 5.9 µM; recombinant LYPLA1, FP-Rh probe fluorescence polarization; 0.16% of 320,000 active;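 active = inhibition above the mean of all tested compounds plus 3 SD, set per campaign, cut at about 14% in these data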;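 also: inhibitors block serine hydrolase probe labeling of LYPLA1 so polarization falls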
PAD4 inh: inhibitors of human PAD4; Q9UM07; 0.41% of 330,000 active; inhibition, % at 6.36 µM; AID 485272; recombinant PAD4, RCA probe fluorescence polarization;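 active = percent inhibition above a cutoff equal to the mean of all tested compounds plus 3 SD, cut at about 15% in these data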
PME-1 primary: PME-1 (human) inhibition | Q9Y570 | recombinant PME-1, FP-Rh probe fluorescence polarization | inhibition, % at 5.9 µM | 0.53% of 320,000 active | AID 2130;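 active = inhibition above the campaign mean of all compounds plus 3 SD, cut at about 26% in these data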;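 also: competitive labeling of PME-1 active site by serine hydrolase directed probe; inhibitors block probe labeling so polarization falls and inhibition rises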
Target sequence (Q9Y570 whole entry, looked up): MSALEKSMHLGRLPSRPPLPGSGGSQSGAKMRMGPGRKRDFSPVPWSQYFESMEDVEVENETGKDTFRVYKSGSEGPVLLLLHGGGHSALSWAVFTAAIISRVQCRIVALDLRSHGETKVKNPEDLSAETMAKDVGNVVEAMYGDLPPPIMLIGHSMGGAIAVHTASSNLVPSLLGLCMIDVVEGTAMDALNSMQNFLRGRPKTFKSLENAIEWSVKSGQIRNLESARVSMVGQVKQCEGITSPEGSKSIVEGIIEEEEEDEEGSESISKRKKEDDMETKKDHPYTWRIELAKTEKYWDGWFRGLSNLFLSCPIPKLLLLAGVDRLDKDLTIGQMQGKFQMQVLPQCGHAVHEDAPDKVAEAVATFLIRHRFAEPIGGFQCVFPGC
Fam108B counter: counter-screen for RBBP9 inhibitors: inhibitors of mouse Fam108B; recombinant Fam108B, FP-Rh probe fluorescence polarization; inhibition, % at 9.51 µM; AID 1947; 0.33% of 300,000 active;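 active = inhibition above the screen mean inhibition plus 3 SD, computed separately per campaign, cut at about 18% in these data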;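 also: inhibitors lower polarization as less probe binds the enzyme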
GSTO1 counter: counter-screen for RBBP9 inhibitors: inhibitors of human GSTO1; P78417; recombinant GSTO1, activity-based probe fluorescence polarization; inhibition, % at 5.96 µM; 1.1% of 300,000 active; AID 1974;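 active = inhibition above the campaign mean inhibition plus 3 SD, cut at about 35% in these data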
LYPLA2 inh: LYPLA2 (human) inhibition in PME1 counter-screen | recombinant LYPLA2, FP-Rh probe fluorescence polarization | inhibition, % at 5.9 µM | 0.38% of 320,000 active | O95372;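 active = inhibition above the screen-wide mean plus 3 SD, limit set per campaign, cut at about 26% in these data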
Target sequence (O95372 whole entry, looked up): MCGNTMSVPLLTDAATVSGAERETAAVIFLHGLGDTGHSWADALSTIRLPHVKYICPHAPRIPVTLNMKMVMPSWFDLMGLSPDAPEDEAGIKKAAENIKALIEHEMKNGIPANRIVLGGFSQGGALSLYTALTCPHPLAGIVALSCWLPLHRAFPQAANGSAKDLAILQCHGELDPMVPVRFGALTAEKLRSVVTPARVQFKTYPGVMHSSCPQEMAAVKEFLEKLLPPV
Fam108b confirm: Fam108b (mouse) hydrolase inhibition, confirmation assay; shares compounds with Fam108B counter; recombinant Fam108b, FP-Rh probe fluorescence polarization; inhibition, % at 9.51 µM; 44% of 930 active;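 active = inhibition above a limit from the primary screen, the mean over all compounds plus 3 SD, cut at about 19% in these data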;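 also: inhibitors free the probe so polarization falls as inhibition rises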
Fam108b inh: mouse ABHD17B inhibition. 44% of 260 active. shares compounds with Fam108B counter. recombinant Fam108b, gel-based ABPP, fluorophosphonate probe. inhibition, % at 20 µM; in the data active = inhibition above about 40%
Of the large screens only hits and unclear results are named; the others gave an inactive call (follow-up assays come after a bar, where shown). Compounds with a hit are over-represented: about 1.8% of the library has one in this group of screens.

NNc1nc2c(-c3ccc(F)cc3)nnn2c2ccccc12	Fam108B counter 25.7 | Fam108b confirm inactive
COc1cc(C(=O)Nc2cccc(C)c2C)ccc1OCC(=O)N1CCOCC1	none (no result: Fam108B counter, GSTO1 counter)
CCCNC(=O)C(Cc1cccc(C#N)c1)NC(=O)c1ccc(C#N)cc1 (centres undefined)	none (no result: Fam108B counter, GSTO1 counter)
Cc1ccc(S(=O)(=O)N/N=C/c2ccccc2O)cc1[N+](=O)[O-]	none
Cc1cc(/C=C(/C#N)c2nc3ccccc3[nH]2)c(C)n1-c1cccc([N+](=O)[O-])c1	Fam108B counter 25 | Fam108b confirm inactive
CC1=NN(C(N)=S)C(=O)C1N=Nc1c(Br)cc(Br)cc1Br (centres undefined)	Fam108B counter 29.5 | Fam108b confirm 33.4 | Fam108b inh inactive
COc1cccc(/C=N/NC(=O)c2[nH]c(C)c(C(=O)N/N=C/c3cccc(OC)c3O)c2C)c1O	PME-1 primary 35, Fam108B counter 39 | Fam108b confirm 60
COc1ccc(CNC(=O)c2ccc3nccnc3c2)cc1	Fam108B counter 19 | Fam108b confirm inactive
O=C1CC(c2ccc(O)cc2)Oc2cc(O)cc(O)c21 (centres undefined)	none
CCOC(=O)c1ccc(Nc2cc(C)nc(-c3ccccc3)n2)cc1	Fam108B counter 18.4 | Fam108b confirm inactive
CCN(CC)c1nc(N)c2c(N)n(-c3ccccc3C)c(=S)c(C#N)c2c1C#N	Fam108B counter 20 | Fam108b confirm inactive
CN(C)c1cccc(C(=O)NN2C(=O)NC3(CCCCC3)C2=O)c1	none (no result: Fam108B counter, GSTO1 counter)
COc1ccccc1C(=O)NC1CCN(C(=O)Nc2ccc(C)cc2)CC1	none
O=C(NCc1ccccc1)c1sc(=S)n2c1[nH]c(=O)c1ccccc12	Fam108B counter 39.6 | Fam108b confirm 54.6 | Fam108b inh inactive
Cc1nc(C(=O)NC2CCOCC2)sc1C1(C)CC(c2ccccc2)=NO1 (centres undefined)	none
O=[N+]([O-])c1cc(/C=N\Nc2nc(-c3ccccc3)cs2)ccc1O	Fam108B counter 25, GSTO1 counter 63 | Fam108b confirm 25
Cc1cc(C)c(S(=O)(=O)Nc2ccccc2C(=O)OCC(=O)NCc2ccccc2)c(C)c1	none
COc1ccc(Br)cc1S(=O)(=O)n1nc(C)cc1C	none
COc1ccc(CCNC(=O)c2c[nH]c3ccccc3c2=O)cc1OC	none
COc1ccccc1CC(=O)NNS(=O)(=O)c1ccc([N+](=O)[O-])cc1	Fam108B counter 21 | Fam108b confirm inactive
O=C(Nc1ccc2c(c1)OCCO2)NC1(C(F)(F)F)Oc2ccccc2O1	none
COc1ccc(CC(=O)N2CCN(S(=O)(=O)c3cc(Cl)ccc3Cl)CC2)cc1	none (no result: Fam108B counter, GSTO1 counter)
CCOCc1cnc(C)nc1NCC(=O)c1c(C)[nH]c2ccccc12	Fam108B counter 57.2 | Fam108b confirm inactive
CC(C)c1ccc(C2C3=C(CC(C)(C)CC3=O)NC3=C2C(=O)c2ccccc23)cc1 (centres undefined)	Fam108B counter 23 | Fam108b confirm inactive
O=C1C(Cl)=C(N2CCCC2)C(=O)N1c1ccccc1F	none
COc1ccc(N2CCN(C(=O)CN3C(=O)NC4(CCCCCC4)C3=O)CC2)cc1	none (no result: Fam108B counter, GSTO1 counter)
NC(=O)N=Nc1c(O)[nH]c2ccc([N+](=O)[O-])cc12	none
Cc1onc(-c2ccccc2)c1C(=O)N1CCN(S(=O)(=O)c2ccc(OC(F)(F)F)cc2)CC1	none
CC1(C)Cc2c(sc(NC(=O)C(=O)NCCCN3CCOCC3)c2C#N)CO1	none
O=C(Cn1ccc2ccccc2c1=O)NCC(=O)Nc1ccc(F)cc1F	none
O=[N+]([O-])c1ccccc1/C=C/C=N/Nc1ccc(S(=O)(=O)Nc2ccc(Cl)cc2)cc1[N+](=O)[O-]	PME-1 primary 40, Fam108B counter 60 | Fam108b confirm inactive
CCOc1ccc(NS(=O)(=O)c2ccc(C(=O)NCCN3CCOCC3)cc2)cc1	none
COc1ccccc1Cc1nnc(NC(=O)C2CCN(C(=O)c3ccco3)CC2)s1	none
COc1cccc(NS(=O)(=O)c2ccc3c(c2)C2C=CCC2C(c2ccc(C(=O)O)cc2)N3)c1 (centres undefined)	Fam108B counter 43 | Fam108b confirm inactive
COc1ccc(C(=O)NC(=S)N2CCN(C)CC2)cc1Br	Fam108B counter 47 | Fam108b confirm inactive
CC(OC(=O)c1ccccc1C(=O)N(C)c1ccccc1)C(=O)Nc1ccccc1[N+](=O)[O-] (centres undefined)	none
Cc1sc2ncn(CC(=O)NCCCC(=O)N3CCCCC3)c(=O)c2c1C	none
CCOc1ccccc1NC1c2ccccc2C(=O)N1c1ccc(C)cn1 (centres undefined)	none
O=C(O)c1cccc(-c2ccc(/C=c3/sc4nc5ccccc5n4c3=O)o2)c1	Fam108B counter 25 | Fam108b confirm inactive
COc1ccc(-c2nc(-c3cccs3)c(-c3cccs3)[nH]2)cc1O	PME-1 primary 47, Fam108B counter 30 | Fam108b confirm inactive
CC1=Nc2ccccc2/C1=C\c1sc(Nc2ccc(C)cc2)nc1O	PME-1 primary 52, Fam108B counter 23 | Fam108b confirm inactive
COCCCNc1nc2c(-c3ccc(Cl)cc3)nnn2c2ccccc12	none
COc1cc(OC)cc(-c2nnc(Nc3nc4c(F)cccc4s3)o2)c1	PME-1 primary 61, Fam108B counter 19 | Fam108b confirm inactive
Cc1[nH]c2ccccc2c1C=NNC(=O)c1cccc(S(=O)(=O)Nc2cccc(C(F)(F)F)c2)c1	none (no result: LYPLA1 inh, PAD4 inh, PME-1 primary, Fam108B counter, GSTO1 counter, LYPLA2 inh) | Fam108b inh 95
O=[N+]([O-])c1ccc(O)c(Nc2ncnc3ccc(Br)cc23)c1	PME-1 primary 32.4, Fam108B counter 20.3 | Fam108b confirm inactive
COc1ccc(/C=N\NC(=O)c2cc(O)c(O)c(O)c2)cc1COc1ccc(C(=O)OCC(C)C)cc1	PME-1 primary 42, Fam108B counter 28 | Fam108b confirm 31
CCOC(=O)N1CCN(C(=O)COC(=O)c2ccc(O)cc2O)CC1	none
CCCC(=O)N(Cc1cc(=O)[nH]c2ccccc12)c1ccccc1	none
COc1ccc(S(=O)(=O)N2CCN(Cc3cc(=O)n4ccccc4n3)CC2)cc1	none (no result: Fam108B counter, GSTO1 counter)
Cc1ccc(-c2csc3ncn(CC#N)c(=O)c23)cc1	none
Cc1cc(CSc2ccccc2)ccc1NC(=O)c1ccc(Cl)c([N+](=O)[O-])c1	Fam108B counter 25 | Fam108b confirm 63 | Fam108b inh inactive
O=C(COC(=O)CNC(=O)c1ccccc1F)Nc1ncc(Cl)cc1Cl	none (no result: Fam108B counter, GSTO1 counter)
Cc1ccc(O)c(N)c1	none (no result: Fam108B counter, GSTO1 counter)
COc1ccc(S(=O)(=O)N2CCN(C(=O)c3ccc(C)o3)CC2)cc1	none
